# Compound activity: PubChem BioAssay, National Center for Advancing Translational Sciences (NCATS)
# Sampled rows, rich in hits. Any-hit rate of the full collection: about 7.3%.
# HEK cytotox = kills HEK 293 cells; HEK 293 viability, ATP luminescence (CellTiter-Glo), 48-72 h; Potency, µM (highest dose often 115 µM), for inactives: top-dose activity change, negative = cytotoxicity, hits mostly inhibitors; 6.6% of 94,000 active; AID 1345083; also: potency is read from the fitted curve at half-maximal effect; nearly all actives have a fitted effect of over 60% in size
#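 CellTiter-Glo luminescence (cellular ATP) was read after 48 or 72 hr of compound exposure at 37 degree Celsius. Cells were HEK 293 plated at 250 cells/well.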
# IP6K1 inh = inhibitors of human IP6K1. Q92551. IP6K1 kinase, ADP-Glo luminescence, 2 h; active compounds read low. activity change, % (series mostly up to about 58 µM). 0.81% of 140,000 active. AID 1645851; in the data active = activity change below about -25%
# Target sequence (Q92551 whole entry, looked up): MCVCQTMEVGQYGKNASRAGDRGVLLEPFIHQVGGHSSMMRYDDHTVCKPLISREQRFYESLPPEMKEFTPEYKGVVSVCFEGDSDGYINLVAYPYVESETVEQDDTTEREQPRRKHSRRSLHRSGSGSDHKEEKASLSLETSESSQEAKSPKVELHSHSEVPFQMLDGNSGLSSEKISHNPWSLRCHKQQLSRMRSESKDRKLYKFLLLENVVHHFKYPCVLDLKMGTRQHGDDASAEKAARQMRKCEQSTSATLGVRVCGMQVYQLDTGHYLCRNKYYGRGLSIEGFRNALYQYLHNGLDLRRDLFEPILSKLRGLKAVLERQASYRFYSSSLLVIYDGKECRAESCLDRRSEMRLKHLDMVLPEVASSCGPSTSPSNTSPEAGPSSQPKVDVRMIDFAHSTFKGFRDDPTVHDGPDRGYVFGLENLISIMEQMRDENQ
#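 ADP-Glo luminescence measures ADP made by human IP6K1 during a 2 h RT reaction with ATP/IP6 (mix at 1.3 mM/130 uM); top library doses 57.5 and 19.1 uM final.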
# NIH3T3 tox = NIH 3T3 cell cytotoxicity; 4.3% of 94,000 active; AID 1345082; NIH 3T3 viability, CellTiter-Glo ATP luminescence, 48-72 h; Potency, µM (titrated, usually from 96.7 µM), without a hit: at the top dose activity change, negative = cytotoxicity, hits mostly inhibitors; also: potency is read from the fitted curve at half-maximal effect; nearly all actives have a fitted effect of over 55% in size
#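 Mouse fibroblast NIH 3T3 cells, 400 per well, received compound via pintool and were incubated for 48 or 72 hr prior to CellTiter-Glo ATP luminescence measurement.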
# FLuc inh = Photinus pyralis luciferase inhibition; P08659; purified P. pyralis luciferase, luminescence, biochemical; Potency, µM (series often up to 115 µM), actives largely listed as inhibitors; 2.5% of 76,000 active; AID 1347043; also: potency is read from the fitted curve at half-maximal effect; nearly all actives have a fitted effect of over 65% in size
#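 FLuc 10nM, D-luciferin 10uM, ATP 10uM, Mg acetate 10mM, Tris acetate pH 7.5, Tween/BSA; cpd qHTS; enzyme added last; CCD luminescence.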
# SNCA viab count = counter-screen for SNCA expression inhibitors: cell viability. HEK-293-SNCA-luc viability, GF-AFC fluorescence, 24 h. AID 1671193. 0.12% of 150,000 active. Potency, µM (top dose mostly 57.1 µM), without a hit: top-dose activity change, negative = cytotoxicity, actives largely listed as cytotoxic;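 also: potency is read from the fitted curve at half-maximal effect; 0% = DMSO-treated cells and -100% = medium-only wells without cells; nearly all actives have a fitted effect of over 30% in size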
#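 Cytotoxicity counterscreen: after 24 h compound treatment of genome-edited SNCA-luciferase HEK-293 cells, live-cell protease substrate GF-AFC read by fluorescence after 30 min; activity scaled between DMSO (0%) and medium-only (-100%), curves Hill-fitted.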
# SNCA expr inhib = inhibitors of alpha-synuclein (SNCA) gene expression. HEK-293 SNCA-luciferase knock-in, luminescence, 24 h. Potency, µM (doses to about 57.2 µM), for inactives: top-dose activity change, negative = inhibition, actives largely listed as inhibitors. 0.17% of 140,000 active;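 also: potency is read from the fitted curve at half-maximal effect; plate controls were DMSO cells for no effect and cell-free wells for full effect; nearly all actives have a fitted effect of over 45% in size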
# * = called active by the depositor; i = inactive; ? = inconclusive; nt = not tested or not shown; [ ] = remark or other dose. Unless noted, calls follow the shape of the dose curve; as a rule, active = well fitted curve in the direction sought with a large enough effect; inconclusive = small, poorly fitted or top-dose-only effect, or another doubt; inactive = no such curve, though single readings can be large; an effect the other way counts as inactive or inconclusive. Unless noted, % is scaled to controls: 0 for no effect and ±100 for the full control effect.
SMILES,HEK cytotox,IP6K1 inh,NIH3T3 tox,FLuc inh,SNCA viab count,SNCA expr inhib
COc1ccc(C(=O)N2CCCN(c3nccc(Nc4ccc(C)cc4)n3)C2)cc1,11µM*,-4,?,nt,-7%[12.5 µM],?
O=S(=O)(NC[C@H]1Cn2c(-c3ccc(F)cc3)cnc2CO1)c1ccc(Cl)cc1,100µM*,3,?,i,-19%[87.6 µM],?
CN(C)c1cccc(C(=O)Nc2cccc(-c3nnc4n3CCCC4)c2)c1,?,1,-27%,?,-6%,18%
COCCN1C(=O)CS(=O)(=O)C12CCN(C(=O)C1(c3ccc(OC)cc3)CC1)CC2,-18%,-5,?,i,7%,-1%
O=C(CC1CCCN(c2cnn(CC3CC3)c(=O)c2)C1)NCc1ccc(F)cc1 (centres undefined),?,6,?,i,-13%,-10%
Cc1ccccc1N1Cc2c(NCCc3ccc(F)cc3)ncnc2N(C)CC1=O,?,-3,?,i,3%,26%
Clc1ccc(-c2cnc([C@@H]3COCCN3Cc3ccccc3)[nH]2)s1,100µM*,1,79µM*,i,-12%[87.6 µM],-18%[87.6 µM]
c1ccc(-n2cc(CN3CCCN(Cc4cccs4)CC3)nn2)cc1,?,2,-31%,i,-17%,-21%
COc1cccc(CCNC(=O)c2c(C)noc2-c2cc(OC)cc(OC)c2)c1,?,-6,?,i,-10%,-20%
C[C@@H]1C(=O)O[C@H]2[C@H]1CC[C@@]1(C)Cc3sc(Nc4ccc(O)cc4)nc3[C@@H](C)[C@H]21,35µM*,6,63µM*,?,-23%[87.6 µM],-30%[87.6 µM]
c1cncc(O[C@H]2COCCN(C3CCC3)C2)c1,?,5,50µM*,i,4%[87.6 µM],7%[87.6 µM]
CN(C)CC1(O)CCCN(Cc2ccc(-c3ccc(Cl)cc3)o2)C1 (centres undefined),?,7,?,i,9%,-13%
Cc1ccc(-c2ccc3ncn(Cc4ccccn4)c(=O)c3n2)c(C)c1,-11%[172 µM],4,25µM*,i,-6%[87.6 µM],-3%[87.6 µM]
O=C1CO[C@H]2CN(Cc3ccccc3)C[C@H]2N1Cc1cccc(C(F)(F)F)c1,?,-9,?,i,-4%[87.6 µM],-23%[87.6 µM]
COc1ccc(OC)c(CN2CCN(S(=O)(=O)c3ccccc3)CC2)c1,nt,-3,nt,nt,-1%,52%
O=C(NC1CCN(C(=O)c2ccc(-c3cccs3)cc2)CC1)C1CCCC1,?,4,?,nt,-9%[12.5 µM],23%
Cc1ccc(C(=O)N2CCN(c3cc(-c4ccccc4)[nH]n3)CC2)c(C)c1,?,-14,45µM*,i,-6%,-20%
COc1ccccc1-c1cc(C(=O)Nc2ccc(C)cc2)nn2cnnc12,35µM*,32,-18%,nt,2%[12.5 µM],27%
CCCCc1cc(C[C@H]2CNCC[C@H]2CC(=O)Nc2nccs2)no1,?,4,?,63µM*,-14%[87.6 µM],185%[87.6 µM]
COc1cccc(-c2ccc(C(=O)N3CCC(NC(=O)c4ccccc4)CC3)cc2)c1,45µM*,-1,?,nt,8%[12.5 µM],12%
O=C(NCc1ccccc1)c1nc2sccn2c1-c1ccncc1,112µM*,4,?,nt,-1%[87.6 µM],28%[87.6 µM]
Cn1cc(-c2cccc(CO)c2)c2nc(COc3ccc(Cl)cc3)cn2c1=O,63µM*,-21,?,?,?,-29%[87.6 µM]
O=C(Cc1ccc(F)cc1)NC1CCN(Cc2ccc(-c3ccsc3)cc2)C1 (centres undefined),?,5,?,nt,5%,-16%
CC(C)N1CC(C(=O)NCc2ccc(F)c(F)c2)NC1=O (centres undefined),-8%[172 µM],7,-25%[138 µM],nt,10%[12.5 µM],-4%[87.6 µM]
Cc1ccnc(NC(=O)C2CC(=O)N(c3n[nH]c4cccc(F)c34)C2)c1 (centres undefined),28µM*,3,?,i,5%,-15%
SMILES,HEK cytotox,IP6K1 inh,NIH3T3 tox,FLuc inh,SNCA viab count,SNCA expr inhib
COc1ccc(CN2C=C(C(=O)OCc3nc(-c4cccc(OC)c4)no3)C(C)=NS2(=O)=O)cc1,-20%,0,?,i,-2%,1%
CCc1ccc(CN2CCCC(CO)(Cc3ccc(F)cc3F)C2)cc1 (centres undefined),?,20,79µM*,i,8%,5%
COc1ccc(NC(=O)c2cnc3c(c2)N(C(=O)Cc2ccc(C(C)C)cc2)CCC3)cc1OC,32µM*,-1,?,i,-25%,-39%
CCOC(=O)c1c(NC(=O)/C(C#N)=C/c2ccc(OC)cc2)sc2c1CCC2,nt,17,nt,nt,5%,8%
CC(=O)Nc1ccccc1-c1cn(C)c(=O)n2cc(COc3ccc(Cl)cc3)nc12,?,2,100µM*,i,?,11%[87.6 µM]
COc1ncccc1CNC[C@H]1Cn2cc(-c3ccc4c(c3)OCCCO4)nc2CO1,89µM*,4,?,50µM*,0%[87.6 µM],95%[87.6 µM]
CC1(C)CC(NC(=O)Cn2nc3c(cc2=O)CCCCC3)CCO1 (centres undefined),5%,-4,3%,i,1%,14%
Cc1cc(NC(=O)N2CCCC(Cn3cnc4cccnc43)C2)ccc1Br (centres undefined),?,-5,?,i,0%,39%
Cc1ccccc1-c1cnc2[nH]cc(CC(=O)Nc3ccccc3)c2c1,?,8,40µM*,i,?,?
COc1ccc(-c2cc(-c3cccnc3)c3cncn3c2)cn1,?,-15,?,i,-11%[87.6 µM],23%[87.6 µM]
Cc1nn(-c2ccccc2)c2c1C(C)N(CC1CN(C(=O)c3ccccc3Cl)C1)C2=O (centres undefined),50µM*,15,?,nt,nt,nt
O=C(NCc1cccc(C(F)(F)F)c1)c1nc2sccn2c1-c1ccc(C(F)(F)F)cc1,40µM*,15,?,nt,-14%,?
COc1ccc(F)cc1-c1ccc(CN2CCCCC2C(=O)NCc2cccc(F)c2)cc1 (centres undefined),?,-8,35µM*,nt,nt,nt
O=C(CC[C@@H]1CNC(=O)[C@@H]2C[C@H](NCc3ccccn3)CN12)NCc1ccccc1,71µM*,-7,56µM*,i,-12%[87.6 µM],-15%[87.6 µM]
CCC(O)c1cc2n(n1)CCN(C(=O)c1cn(-c3ccccc3)nn1)C2 (centres undefined),-6%,1,-25%,i,-19%,-8%
CC(C)(Oc1nn(Cc2cccc(Cl)c2)c2ccccc12)C(=O)N1CCCC1,?,1,50µM*,i,?,?
O=C(Nc1ccc(Cl)cc1Cl)c1ccn2cncc2c1,?,0,-7%[138 µM],i,-4%[87.6 µM],64%[87.6 µM]
